Laboratory results published in the supplement of paper PMC10849652.
About 7,900 targets were measured; listed, in parts, are those with a hit and a random draw of the rest. About 0.6% of all pairs of compound and target were hits.

Tests used:
Assay in all cases: log2 fold change, soluble protein after heating vs DMSO (PISA); higher = thermal stabilisation; K562 cells, 10 uM, 30 min; active = over 0.2 and 3.5 SD of the protein, either way, in both replicates (recomputed)
erlotinib = compound: C#Cc1cccc(Nc2ncnc3cc(OCCOC)c(OCCOC)cc23)c1 [erlotinib]
Procedure, shortened: (§1)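 K562 cells (2×10^6 cells/mL) were treated with 10 μM compound for 30 min, and aliquots were heated for 3 min over 48°C-58°C. Pooled aliquots were extracted in PBS with 0.5% NP-40 at 4°C, and the supernatant after 21,000xg for 90 min was measured by TMTpro 16plex LC-MS/MS with channel sums equalised. Reported thermal stability, relative to control samples and from duplicates, is a log2 fold change.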

[1] = compound: C/C(=N\NC(=O)C1=CC(=CC=C1)S(=O)(=O)N2CCOCC2)/C3=C(C=CC(=C3)Cl)O
Procedure, shortened: as §1

[2] = compound: C1=CC(=C(C=C1Cl)C2=NC3=NC=CN=C3C(=N2)NC4=CC=NC=C4)F
Procedure, shortened: as §1

[3] = compound: C1=CC(=CC=C1C2=NC3=C(N2)C=C(C=C3)C(=O)N)OC4=CC=C(C=C4)Cl
Procedure, shortened: as §1

[4] = compound: C1=CC2=C(C=CC(=C2)/C=C\3/C(=O)NC(=NCC4=CC=CS4)S3)N=C1
Procedure, shortened: as §1

[5] = compound: C1=CC2=NC=CN=C2C=C1/C=C/3\C(=O)NC(=O)S3
Procedure, shortened: as §1

[6] = compound: C1=CC=C(C=C1)C2=NC(=C(N2)C3=CC=NC=C3)C4=CC(=C(C=C4)Cl)O
Procedure, shortened: as §1

[7] = compound: C1=CC=C2C(=C1)C3=NNC4=CC=CC(=C43)C2=O
Procedure, shortened: as §1

[8] = compound: C1CCN(C1)C(=O)NC2=CC=CC(=C2)NC3=NC=C(C(=N3)NCCC4=CN=CN4)Br
Procedure, shortened: as §1

[9] = compound: C1CN(CCC1(CC2=CC=C(C=C2)Cl)N)C3=NC=NC4=C3C=CN4
Procedure, shortened: as §1

IRAK-1-4 Inhibitor I = compound: C1COCCN1CCN2C3=CC=CC=C3N=C2NC(=O)C4=CC(=CC=C4)[N+](=O)[O-] [IRAK-1-4 Inhibitor I]
Procedure, shortened: as §1

ibrutinib = compound: C=CC(=O)N1CCC[C@@H](n2nc(-c3ccc(Oc4ccccc4)cc3)c3c(N)ncnc32)C1 [ibrutinib]
Procedure, shortened: as §1

[10] = compound: CC(=O)c1cnc2ccc(-c3cc(Cl)c(O)c(Cl)c3)nc2c1N[C@H]1CC[C@H](CN(C)C)CC1
Procedure, shortened: as §1

ralimetinib = compound: CC(C)(C)Cn1c(N)nc2ccc(-c3[nH]c(C(C)(C)C)nc3-c3ccc(F)cc3)nc21 [ralimetinib]
Procedure, shortened: as §1

[11] = compound: CC(C)(O)CC(=O)NCCn1ccc2ncnc(Nc3ccc(Oc4cccc(C(F)(F)F)c4)c(Cl)c3)c21
Procedure, shortened: as §1

[12] = compound: CC(C)C1=C2N=C(C=C(N2N=C1)NCC3=CC=CC=C3)NCCCCCCN
Procedure, shortened: as §1

[13] = compound: CC(C)C[C@@H](C=O)NC(=O)[C@H](CC(C)C)NC(=O)[C@H](CC(C)C)NC(=O)OCc1ccccc1
Procedure, shortened: as §1

pinometostat = compound: CC(C)N(C[C@H]1O[C@@H](n2cnc3c(N)ncnc32)[C@H](O)[C@@H]1O)[C@H]1C[C@@H](CCc2nc3cc(C(C)(C)C)ccc3[nH]2)C1 [pinometostat]
Procedure, shortened: as §1

[14] = compound: CC1=C(C(CC(=O)N1)C2=CC=C(C=C2)C(F)(F)F)C(=O)NC3=C(C=C4C(=C3)C=NN4)F
Procedure, shortened: as §1

[15] = compound: CC1=C(C2=C(C=C1)C(=O)C3=CC=CC=C3N2CCCN)C
Procedure, shortened: as §1

Measured: log2 fold change

CCDC59 (UniProt Q9P031)
UniProt Q9P031, sequence (Q9P031 whole entry, looked up): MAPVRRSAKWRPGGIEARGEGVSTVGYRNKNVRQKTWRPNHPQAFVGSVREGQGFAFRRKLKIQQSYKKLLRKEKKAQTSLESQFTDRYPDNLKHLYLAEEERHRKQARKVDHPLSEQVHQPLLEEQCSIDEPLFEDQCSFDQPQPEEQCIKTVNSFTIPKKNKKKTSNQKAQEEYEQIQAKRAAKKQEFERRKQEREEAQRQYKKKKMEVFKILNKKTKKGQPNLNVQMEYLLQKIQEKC
inactive: erlotinib -0.118 | [1] -0.127 | [2] -0.192 | [3] 0.071 | [4] -0.136 | [5] -0.014 | [6] -0.091 | [7] 0.069 | [8] 0.054 | [9] -0.027 | IRAK-1-4 Inhibitor I -0.083 | ibrutinib -0.051 | [10] 0.224 | ralimetinib 0.28 | [11] -0.073 | [12] 0.093 | [13] 0.197 | pinometostat 0.233 | [14] 0.036 | [15] -0.468

COMMD2 (UniProt Q86X83)
UniProt Q86X83, sequence (Q86X83 whole entry, looked up): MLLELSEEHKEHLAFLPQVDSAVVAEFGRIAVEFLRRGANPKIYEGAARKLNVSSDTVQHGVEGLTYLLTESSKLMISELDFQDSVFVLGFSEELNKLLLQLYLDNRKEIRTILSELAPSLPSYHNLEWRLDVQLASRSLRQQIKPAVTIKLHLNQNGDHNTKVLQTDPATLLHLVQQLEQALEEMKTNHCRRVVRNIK
inactive: erlotinib 0.114 | [1] 0.049 | [2] -0.053 | [3] 0.085 | [4] 0.091 | [5] -0.02 | [6] -0.017 | [7] 0.058 | [8] 0.071 | [9] -0.119 | IRAK-1-4 Inhibitor I -0.009 | ibrutinib -0.038 | [10] -0.119 | ralimetinib -0.023 | [11] -0.179 | [12] -0.271 | [13] 0.007 | pinometostat 0.037 | [14] 0.008 | [15] 0.01

CTBS (UniProt Q01459)
inactive: erlotinib 0.037 | [1] -0.008 | [2] -0.1 | [3] -0.023 | [4] 0.039 | [5] 0.013 | [6] -0.089 | [7] -0.002 | [8] -0.083 | [9] 0.048 | IRAK-1-4 Inhibitor I 0.073 | ibrutinib 0.067 | [10] -0.082 | ralimetinib -0.035 | [11] 0.018 | [12] -0.151 | [13] -0.028 | pinometostat -0.009 | [14] 0.1 | [15] -0.061

C9orf72 (UniProt Q96LT7)
inactive: erlotinib 0.095 | [1] 0.021 | [2] 0.02 | [3] -0.012 | [4] -0.068 | [5] -0.068 | [6] -0.086 | [7] -0.057 | [8] -0.205 | [9] 0.211 | IRAK-1-4 Inhibitor I 0.016 | ibrutinib 0.022 | [10] -0.001 | ralimetinib 0.035 | [11] -0.051 | [12] 0.029 | [13] -0.019 | pinometostat 0.135 | [14] -0.095 | [15] 0.048

CES2 isoform 4 (UniProt O00748)
inactive: erlotinib -0.05 | [1] -0.16 | [2] -0.264 | [3] -0.008 | [4] -0.06 | [5] -0.011 | [6] 0.139 | [7] 0.083 | [8] 0.061 | [9] -0.087 | IRAK-1-4 Inhibitor I -0.005 | ibrutinib 0.077 | [10] 0.038 | ralimetinib 0.006 | [11] 0.012 | [12] 0.045 | [13] 0.06 | pinometostat -0.02 | [14] -0.128 | [15] 0

CCZ1 (UniProt P86791)
active: [12] -0.287
inactive: erlotinib 0.027 | [1] 0.046 | [2] -0.003 | [3] 0.064 | [4] 0.034 | [5] -0.017 | [6] 0.031 | [7] 0.011 | [8] 0.016 | [9] 0.011 | IRAK-1-4 Inhibitor I 0.063 | ibrutinib -0.001 | [10] -0.039 | ralimetinib -0.051 | [11] -0.05 | [13] 0.025 | pinometostat 0.012 | [14] -0.007 | [15] 0.006

COX15 (UniProt Q7KZN9)
inactive: erlotinib -0.01 | [1] -0.008 | [2] 0.067 | [3] -0.008 | [4] 0.03 | [5] 0.145 | [6] -0.009 | [7] -0.019 | [8] 0.01 | [9] 0.057 | IRAK-1-4 Inhibitor I 0.022 | ibrutinib -0.04 | [10] 0.027 | ralimetinib -0.03 | [11] -0.036 | [12] -0.04 | [13] 0.001 | pinometostat -0.022 | [14] -0.004 | [15] 0.008

CHD3 isoform 3 (UniProt Q12873)
UniProt Q12873, sequence (Q12873 whole entry, looked up): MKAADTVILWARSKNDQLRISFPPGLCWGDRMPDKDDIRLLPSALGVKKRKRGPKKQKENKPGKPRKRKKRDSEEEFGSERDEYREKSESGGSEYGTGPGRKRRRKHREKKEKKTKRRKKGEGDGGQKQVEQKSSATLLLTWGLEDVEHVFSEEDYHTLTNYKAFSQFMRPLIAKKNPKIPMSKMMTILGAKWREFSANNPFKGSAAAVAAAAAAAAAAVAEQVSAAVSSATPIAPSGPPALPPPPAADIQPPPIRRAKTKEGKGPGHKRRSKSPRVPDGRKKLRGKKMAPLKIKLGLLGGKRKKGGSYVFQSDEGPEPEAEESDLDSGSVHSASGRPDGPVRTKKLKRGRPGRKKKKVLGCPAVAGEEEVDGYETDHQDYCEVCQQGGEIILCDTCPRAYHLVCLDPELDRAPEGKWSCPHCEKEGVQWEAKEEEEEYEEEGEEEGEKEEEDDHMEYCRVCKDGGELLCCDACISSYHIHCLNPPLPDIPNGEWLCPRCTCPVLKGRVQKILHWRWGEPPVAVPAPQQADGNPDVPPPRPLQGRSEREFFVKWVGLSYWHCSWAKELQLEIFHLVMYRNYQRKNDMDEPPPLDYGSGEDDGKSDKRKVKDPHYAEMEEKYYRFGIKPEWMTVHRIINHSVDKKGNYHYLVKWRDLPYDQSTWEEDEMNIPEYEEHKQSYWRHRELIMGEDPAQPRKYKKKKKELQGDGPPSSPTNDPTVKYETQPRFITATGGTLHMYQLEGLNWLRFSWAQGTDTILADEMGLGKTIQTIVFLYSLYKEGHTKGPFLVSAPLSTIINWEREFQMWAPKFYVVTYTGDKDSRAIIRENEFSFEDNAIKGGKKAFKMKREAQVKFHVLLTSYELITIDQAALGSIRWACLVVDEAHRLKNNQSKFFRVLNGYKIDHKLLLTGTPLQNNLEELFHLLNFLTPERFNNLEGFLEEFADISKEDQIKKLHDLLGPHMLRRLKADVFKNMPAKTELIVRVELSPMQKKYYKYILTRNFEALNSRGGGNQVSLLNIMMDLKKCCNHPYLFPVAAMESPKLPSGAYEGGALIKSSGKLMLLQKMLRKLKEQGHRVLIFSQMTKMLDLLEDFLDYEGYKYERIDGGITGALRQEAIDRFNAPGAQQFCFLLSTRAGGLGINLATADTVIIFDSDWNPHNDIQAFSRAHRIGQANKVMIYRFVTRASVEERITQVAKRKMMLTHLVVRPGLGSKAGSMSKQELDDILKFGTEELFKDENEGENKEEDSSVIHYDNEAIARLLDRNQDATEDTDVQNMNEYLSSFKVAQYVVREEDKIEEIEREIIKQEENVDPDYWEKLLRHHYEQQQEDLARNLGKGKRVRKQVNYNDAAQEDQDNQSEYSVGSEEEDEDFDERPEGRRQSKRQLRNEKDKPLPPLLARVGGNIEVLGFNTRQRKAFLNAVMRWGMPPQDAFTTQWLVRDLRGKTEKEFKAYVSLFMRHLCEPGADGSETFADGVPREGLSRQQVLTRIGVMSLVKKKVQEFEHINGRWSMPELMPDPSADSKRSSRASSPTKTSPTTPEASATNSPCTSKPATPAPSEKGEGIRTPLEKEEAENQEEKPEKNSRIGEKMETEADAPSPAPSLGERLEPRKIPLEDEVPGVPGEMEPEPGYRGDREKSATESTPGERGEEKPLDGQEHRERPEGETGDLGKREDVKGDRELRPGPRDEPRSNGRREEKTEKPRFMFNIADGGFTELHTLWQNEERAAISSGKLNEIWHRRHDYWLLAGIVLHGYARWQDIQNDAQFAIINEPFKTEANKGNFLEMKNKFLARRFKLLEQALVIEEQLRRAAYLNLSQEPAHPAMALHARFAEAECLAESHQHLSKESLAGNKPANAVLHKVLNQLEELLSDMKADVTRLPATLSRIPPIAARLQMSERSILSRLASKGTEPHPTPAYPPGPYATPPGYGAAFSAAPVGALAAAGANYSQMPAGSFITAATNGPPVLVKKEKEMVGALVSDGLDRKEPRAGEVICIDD
inactive: erlotinib -0.052 | [1] 0.148 | [2] 0.005 | [3] -0.062 | [4] 0 | [5] 0.034 | [6] 0.388 | [7] -0.123 | [8] -0.125 | [9] -0.093 | IRAK-1-4 Inhibitor I -0.052 | ibrutinib -0.1 | [10] -0.284 | ralimetinib 0.36 | [11] -0.075 | [12] -0.319 | [13] 0.186 | pinometostat 0.071 | [14] 0.125 | [15] -0.009

CBX1 (UniProt P83916)
UniProt P83916, sequence (P83916 whole entry, looked up): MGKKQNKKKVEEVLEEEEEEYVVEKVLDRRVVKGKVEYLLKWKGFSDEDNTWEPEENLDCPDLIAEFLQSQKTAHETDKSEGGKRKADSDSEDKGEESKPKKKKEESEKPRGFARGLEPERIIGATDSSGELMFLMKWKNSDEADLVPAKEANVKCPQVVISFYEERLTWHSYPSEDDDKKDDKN
active: [15] -0.288
inactive: erlotinib 0.025 | [1] -0.044 | [2] 0.022 | [3] 0.072 | [4] 0.004 | [5] 0.089 | [6] -0.055 | [7] -0.026 | [8] -0.007 | [9] -0.027 | IRAK-1-4 Inhibitor I -0.105 | ibrutinib -0.001 | [10] -0.038 | ralimetinib -0.054 | [11] 0.013 | [12] 0.034 | [13] -0.007 | pinometostat -0.143 | [14] -0.026

CRKL (UniProt P46109)
active: [10] -1.24
inactive: erlotinib -0.012 | [1] -0.002 | [2] 0.014 | [3] -0.02 | [4] 0.047 | [5] 0.006 | [6] -0.069 | [7] -0.017 | [8] 0.017 | [9] 0.026 | IRAK-1-4 Inhibitor I 0.035 | ibrutinib -0.102 | ralimetinib -0.054 | [11] -0.004 | [12] 0.042 | [13] 0.057 | pinometostat -0.022 | [14] 0.042 | [15] -0.008

CNTN4 (UniProt Q8IWV2)
UniProt Q8IWV2, sequence (Q8IWV2 whole entry, looked up): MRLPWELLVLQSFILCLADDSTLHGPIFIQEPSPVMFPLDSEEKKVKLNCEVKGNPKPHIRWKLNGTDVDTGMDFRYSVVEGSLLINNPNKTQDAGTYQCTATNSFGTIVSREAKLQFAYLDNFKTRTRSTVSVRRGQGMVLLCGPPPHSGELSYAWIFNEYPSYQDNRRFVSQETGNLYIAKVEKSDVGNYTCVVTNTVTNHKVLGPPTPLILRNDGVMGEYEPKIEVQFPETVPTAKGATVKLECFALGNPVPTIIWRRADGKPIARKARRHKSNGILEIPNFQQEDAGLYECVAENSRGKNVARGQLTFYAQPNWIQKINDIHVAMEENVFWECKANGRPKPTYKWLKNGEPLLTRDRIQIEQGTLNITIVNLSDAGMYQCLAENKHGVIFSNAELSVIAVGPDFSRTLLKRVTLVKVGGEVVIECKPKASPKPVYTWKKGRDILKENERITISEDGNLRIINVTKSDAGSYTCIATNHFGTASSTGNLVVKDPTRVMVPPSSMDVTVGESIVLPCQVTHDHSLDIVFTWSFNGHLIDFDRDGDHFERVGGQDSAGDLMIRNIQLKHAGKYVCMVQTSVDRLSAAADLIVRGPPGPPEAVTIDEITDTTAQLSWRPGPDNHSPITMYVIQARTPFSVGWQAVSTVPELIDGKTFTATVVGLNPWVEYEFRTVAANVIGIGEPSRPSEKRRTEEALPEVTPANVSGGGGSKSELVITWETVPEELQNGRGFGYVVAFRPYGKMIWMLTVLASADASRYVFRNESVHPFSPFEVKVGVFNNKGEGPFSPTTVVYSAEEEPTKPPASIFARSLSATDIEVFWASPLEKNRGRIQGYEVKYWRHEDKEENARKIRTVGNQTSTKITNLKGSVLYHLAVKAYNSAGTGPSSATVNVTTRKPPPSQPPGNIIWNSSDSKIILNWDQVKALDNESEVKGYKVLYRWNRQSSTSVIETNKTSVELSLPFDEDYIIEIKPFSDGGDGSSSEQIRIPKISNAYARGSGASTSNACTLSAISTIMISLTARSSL
active: [1] -0.641
inactive: erlotinib 0.284 | [2] 0.012 | [3] 0.018 | [4] 0.179 | [5] -0.095 | [6] 0.05 | [7] 0.097 | [8] -0.097 | [9] 0.194 | IRAK-1-4 Inhibitor I 0.049 | ibrutinib 0.023 | [10] 0.065 | ralimetinib 0.025 | [11] -0.108 | [12] 0.195 | [13] 0.044 | pinometostat -0.027 | [14] -0.014 | [15] 0.137

CASP8 isoform 9 (UniProt Q14790)
UniProt Q14790, sequence (Q14790 whole entry, looked up): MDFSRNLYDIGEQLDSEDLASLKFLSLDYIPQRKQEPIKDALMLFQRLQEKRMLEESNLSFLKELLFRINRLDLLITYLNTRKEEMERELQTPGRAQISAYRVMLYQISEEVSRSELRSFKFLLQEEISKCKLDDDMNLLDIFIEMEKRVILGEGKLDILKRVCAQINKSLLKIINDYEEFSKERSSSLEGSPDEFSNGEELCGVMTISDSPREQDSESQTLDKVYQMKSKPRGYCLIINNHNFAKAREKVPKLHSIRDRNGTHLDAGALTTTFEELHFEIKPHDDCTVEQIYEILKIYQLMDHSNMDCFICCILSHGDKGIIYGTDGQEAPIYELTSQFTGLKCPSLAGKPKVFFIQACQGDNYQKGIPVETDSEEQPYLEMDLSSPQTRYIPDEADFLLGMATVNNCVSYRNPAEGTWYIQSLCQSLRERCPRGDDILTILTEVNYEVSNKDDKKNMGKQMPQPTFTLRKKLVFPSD
inactive: erlotinib -0.008 | [1] 0.056 | [2] -0.055 | [3] -0.023 | [4] 0.021 | [5] 0.052 | [6] -0.078 | [7] 0.104 | [8] -0.051 | [9] -0.014 | IRAK-1-4 Inhibitor I -0.056 | ibrutinib -0.027 | [10] 0.098 | ralimetinib -0.058 | [11] -0.092 | [12] -0.264 | [13] -0.025 | pinometostat 0.124 | [14] 0.028 | [15] 0

CD151 (UniProt P48509)
inactive: erlotinib -0.035 | [1] 0.029 | [2] 0.045 | [3] 0.103 | [4] -0.021 | [5] 0.069 | [6] 0.021 | [7] -0.125 | [8] -0.021 | [9] 0.113 | IRAK-1-4 Inhibitor I -0.077 | ibrutinib 0.012 | [10] 0.025 | ralimetinib 0.013 | [11] -0.021 | [12] -0.017 | [13] 0.027 | pinometostat -0.054 | [14] 0.082 | [15] 0.083

CALCOCO2 isoform 4 (UniProt Q13137)
UniProt Q13137, sequence (Q13137 whole entry, looked up): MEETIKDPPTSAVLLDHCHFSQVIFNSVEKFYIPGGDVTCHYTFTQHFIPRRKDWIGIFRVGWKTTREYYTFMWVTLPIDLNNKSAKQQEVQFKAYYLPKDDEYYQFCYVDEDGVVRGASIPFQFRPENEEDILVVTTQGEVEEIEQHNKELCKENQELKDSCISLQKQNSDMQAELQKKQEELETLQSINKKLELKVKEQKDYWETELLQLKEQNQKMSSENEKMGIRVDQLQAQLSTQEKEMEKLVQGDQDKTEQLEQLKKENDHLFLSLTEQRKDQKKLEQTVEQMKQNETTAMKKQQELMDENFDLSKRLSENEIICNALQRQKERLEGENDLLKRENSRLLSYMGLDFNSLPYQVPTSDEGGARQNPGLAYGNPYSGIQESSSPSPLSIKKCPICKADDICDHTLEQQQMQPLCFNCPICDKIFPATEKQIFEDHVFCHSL
active: [12] -0.599
inactive: erlotinib -0.081 | [1] 0.018 | [2] -0.08 | [3] 0.059 | [4] 0.022 | [5] -0.043 | [6] -0.003 | [7] -0.057 | [8] -0.016 | [9] -0.052 | IRAK-1-4 Inhibitor I 0.004 | ibrutinib -0.016 | [10] -0.09 | ralimetinib 0.045 | [11] -0.005 | [13] 0.115 | pinometostat 0.054 | [14] 0.045 | [15] -0.065

CSNK2A1 (UniProt P68400)
UniProt P68400, sequence (P68400 whole entry, looked up): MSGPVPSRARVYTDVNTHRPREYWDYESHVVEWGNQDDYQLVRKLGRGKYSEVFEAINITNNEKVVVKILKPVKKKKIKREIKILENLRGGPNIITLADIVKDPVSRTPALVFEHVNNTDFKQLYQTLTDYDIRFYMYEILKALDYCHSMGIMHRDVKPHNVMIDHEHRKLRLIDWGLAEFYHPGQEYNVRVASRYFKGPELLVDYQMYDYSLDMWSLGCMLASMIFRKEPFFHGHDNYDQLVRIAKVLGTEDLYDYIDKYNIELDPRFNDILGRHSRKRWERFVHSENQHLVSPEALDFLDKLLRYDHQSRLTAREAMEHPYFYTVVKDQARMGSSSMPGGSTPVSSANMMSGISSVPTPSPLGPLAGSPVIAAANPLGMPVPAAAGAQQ
inactive: erlotinib -0.03 | [1] -0.011 | [2] 0.006 | [3] 0.024 | [4] 0.139 | [6] -0.041 | [7] 0.094 | [8] -0.003 | [9] -0.013 | IRAK-1-4 Inhibitor I 0.022 | ibrutinib 0.029 | ralimetinib -0.082 | [11] 0.006 | [12] -0.064 | [13] -0.021 | pinometostat 0.103 | [14] 0.004 | [15] 0.159
active: [5] 0.296 | [10] 0.245

CSTF3 (UniProt Q12996)
active: [15] 0.262
inactive: erlotinib -0.038 | [1] 0.012 | [2] -0.003 | [3] 0.015 | [4] 0.014 | [5] 0.077 | [6] -0.032 | [7] 0.035 | [8] 0.027 | [9] -0.027 | IRAK-1-4 Inhibitor I 0.087 | ibrutinib 0 | [10] 0.019 | ralimetinib -0.052 | [11] -0.026 | [12] 0.132 | [13] -0.012 | pinometostat 0.021 | [14] -0.018
